From PubChem BioAssay (NCATS)
Several values for one entry are separate records, joined by “and”; a condition that tells them apart may be missing. Equal entries are not always repeated. A number with no mark means an inactive call. Inconclusive results are not listed. A call without a number means that no potency is given here. Activity calls are given as the source filed them. Unless noted, calls follow the shape of the dose curve; as a rule, active = well fitted curve in the direction sought with a large enough effect; inconclusive = small, poorly fitted or top-dose-only effect, or another doubt; inactive = no such curve, though single readings can be large; an effect the other way counts as inactive or inconclusive.

target: Voltage-gated inwardly rectifying potassium channel KCNH2 (Homo sapiens) (UniProt Q12809); assay: qHTS Assay for Small Molecule Inhibitors of the Human hERG Channel Activity (AID 588834); settings: U2OS BacMam hERG, FluxOR thallium flux fluorescence; series mostly up to 92.2 µM;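 also: top concentration of the series differs between compounds; lower thallium flux fluorescence means stronger hERG block; nearly all actives have a fitted effect of over 50% in size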
Procedure, shortened: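 U2OS cells BacMam-transduced with hERG, 2000 cells/well, compound ~10 min at 37 °C before stimulation buffer. FluxOR thallium flux fluorescence read kinetically on FDSS; decrease indicates block; AC50 from Hill fits.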

Voltage-gated inwardly rectifying potassium channel KCNH2 (Homo sapiens), sequence (Q12809 whole entry, looked up): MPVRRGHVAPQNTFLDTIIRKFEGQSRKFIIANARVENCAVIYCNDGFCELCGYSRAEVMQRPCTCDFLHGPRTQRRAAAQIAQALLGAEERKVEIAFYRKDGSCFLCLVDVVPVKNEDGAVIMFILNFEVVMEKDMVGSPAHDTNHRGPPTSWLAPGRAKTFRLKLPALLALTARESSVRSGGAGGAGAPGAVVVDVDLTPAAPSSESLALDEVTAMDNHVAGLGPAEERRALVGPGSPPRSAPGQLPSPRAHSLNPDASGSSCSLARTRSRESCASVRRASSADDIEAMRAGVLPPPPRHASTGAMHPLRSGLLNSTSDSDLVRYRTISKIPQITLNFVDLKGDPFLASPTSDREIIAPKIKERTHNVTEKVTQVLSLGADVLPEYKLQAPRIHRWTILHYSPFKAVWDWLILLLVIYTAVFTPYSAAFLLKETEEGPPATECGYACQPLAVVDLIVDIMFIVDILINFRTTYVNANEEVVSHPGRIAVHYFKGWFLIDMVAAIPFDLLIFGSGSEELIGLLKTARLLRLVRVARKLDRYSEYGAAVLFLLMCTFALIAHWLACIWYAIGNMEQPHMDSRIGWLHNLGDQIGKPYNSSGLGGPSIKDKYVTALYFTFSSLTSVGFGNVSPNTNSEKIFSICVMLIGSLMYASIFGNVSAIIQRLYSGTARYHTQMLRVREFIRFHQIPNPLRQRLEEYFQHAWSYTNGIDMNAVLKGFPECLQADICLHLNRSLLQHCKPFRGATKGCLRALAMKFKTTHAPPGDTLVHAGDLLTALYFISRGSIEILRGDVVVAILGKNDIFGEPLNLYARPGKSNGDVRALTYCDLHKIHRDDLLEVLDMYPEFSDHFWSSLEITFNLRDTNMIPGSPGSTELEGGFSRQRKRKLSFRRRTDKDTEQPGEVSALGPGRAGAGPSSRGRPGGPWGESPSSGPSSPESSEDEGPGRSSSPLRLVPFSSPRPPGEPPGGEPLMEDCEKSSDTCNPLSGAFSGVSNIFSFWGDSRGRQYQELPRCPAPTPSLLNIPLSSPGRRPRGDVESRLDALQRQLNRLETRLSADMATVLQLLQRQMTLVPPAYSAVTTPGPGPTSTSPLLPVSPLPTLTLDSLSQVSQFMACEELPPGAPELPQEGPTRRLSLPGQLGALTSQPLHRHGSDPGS

Q: Which Potency does the source give for `C=CCc1ccc(OC)c(OC)c1` here?
A: Its Potency is “inactive”.

Q: For `C=C(C)C1CC=C(C)C(O)C1` (stereo unspecified), which Potency is on record?
A: Its Potency is “inactive”.

Q: Which Potency does the source give for `CC1=C2[C@H](/C=C(\C)C(=O)O)CC[C@@H](C)[C@H]2CC1` here?
A: Its Potency is “inactive”.

Q: With `CCCCCCCCCCCC(=O)O` as the compound, how does the Potency read?
A: The Potency was “inactive”.

system: not listed separately; assay: qHTS assay for small molecule activators of the p53 signaling pathway (AID 651743; active = well fitted activation curve with a large enough effect in the signal ratio, not every such curve was filed as active; the % refers to the signal ratio); settings: HCT-116 p53RE-bla, beta-lactamase FRET ratio, 16 h; activation: hits give high values
Procedure, shortened: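 p53RE-bla HCT-116 cells with a stably integrated beta-lactamase reporter under p53 response elements were plated, rested 5 hours at 37 C/5% CO2, then exposed to compounds in DMSO for 16 hours at 37 C. LiveBLAzer B/G FRET substrate was read after 2 hours at room temperature.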

Q: Which activation does the source give for `C=CCc1ccc(OC)c(OC)c1` here?
A: The activation was 0.847% and -0.413%.

Q: With `C=C(C)C1CC=C(C)C(O)C1` (stereo unspecified) as the compound, how does the activation read?
A: The activation was -1.04%.

Q: For `CC1=C2[C@H](/C=C(\C)C(=O)O)CC[C@@H](C)[C@H]2CC1`, which activation is on record?
A: The activation was -7.78%.

system: not listed separately; assay: qHTS assay for small molecule activators of the nuclear factor-kappa B (NF-kB) signaling pathway (AID 651749; active = well fitted activation curve with a large enough effect in the signal ratio; the % refers to the signal ratio); settings: NF-kB-bla ME-180 cells, beta-lactamase FRET ratio, 16 h; hits give high values
Procedure, shortened: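 ME-180 cells stably carrying a beta-lactamase reporter under an NF-kB response element were exposed to compound or DMSO vehicle for 16 hr at 37C, 5% CO2. Pathway activation was read by FRET, since reporter expression disrupts FRET.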

Q: With `C=CCc1ccc(OC)c(OC)c1` as the compound, how does the activation read?
A: Its activation is -0.295% and 0.286%.

Q: Which activation does the source give for `C=C(C)C1CC=C(C)C(O)C1` (stereo unspecified) here?
A: The activation was -0.16%.

Q: With `CC1=C2[C@H](/C=C(\C)C(=O)O)CC[C@@H](C)[C@H]2CC1` as the compound, how does the activation read?
A: The activation was -1.71%.

system: not listed separately; assay: qHTS assay for small molecule disruptors of the mitochondrial membrane potential - 1 hr assay (AID 651754; calls by dose curve; also: nearly all actives have a fitted effect of over 35% in size); settings: series mostly up to 92.2 µM
Procedure, shortened: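 HepG2 cells, attached overnight at 37C, were exposed to compound or DMSO vehicle for 1 hr at 37C, 5% CO2, then stained with Mito-MPS dye for 30 min. Red aggregate versus green monomer fluorescence reports membrane potential.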

Q: Which Potency does the source give for `C=CCc1ccc(OC)c(OC)c1` here?
A: Its Potency is “inactive”.

Q: Which Potency does the source give for `C=C(C)C1CC=C(C)C(O)C1` (stereo unspecified) here?
A: The Potency was “inactive”.

Q: With `CCCCCCCCCCCC(=O)O` as the compound, how does the Potency read?
A: The Potency was “inactive”.

system: not listed separately; assay: qHTS assay for small molecule disruptors of the mitochondrial membrane potential - 5 hr assay (AID 651755; calls by dose curve; also: nearly all actives have a fitted effect of over 40% in size); settings: JC-1-type ratio dye; series mostly up to 92.2 µM
Procedure, shortened: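 HepG2 cells, attached overnight at 37C, were exposed to compound or DMSO for 5 hr at 37C, 5% CO2. Mito-MPS dye was then added for 30 min, and fluorescence read at 490/535 nm (monomers) and 540/590 nm (aggregates).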

Q: With `C=CCc1ccc(OC)c(OC)c1` as the compound, how does the Potency read?
A: The Potency was “inactive”.

Q: With `C=C(C)C1CC=C(C)C(O)C1` (stereo unspecified) as the compound, how does the Potency read?
A: Its Potency is “inactive”.

Q: For `CCCCCCCCCCCC(=O)O`, which Potency is on record?
A: The Potency was “inactive”.

target: Tumor necrosis factor (Homo sapiens) (UniProt P01375); assay: qHTS assay to identify small molecules that stimulate Tumor Necrosis Factor-alpha (TNF-alpha) secretion (AID 651757; active = well fitted curve in the direction sought with a large enough effect in the signal ratio; the % refers to the signal ratio); settings: Human cells, HTRF 665/615 ratio; series mostly up to 92.2 µM
Procedure, shortened: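 THP-1 cells were exposed to compounds for 17 hrs at 37 C, after which secreted TNF-alpha was measured by homogeneous HTRF (TR-FRET) using cryptate- and XL665-labeled anti-TNF-alpha antibodies, read after 3 hr at room temperature.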

Tumor necrosis factor (Homo sapiens), sequence (P01375 whole entry, looked up): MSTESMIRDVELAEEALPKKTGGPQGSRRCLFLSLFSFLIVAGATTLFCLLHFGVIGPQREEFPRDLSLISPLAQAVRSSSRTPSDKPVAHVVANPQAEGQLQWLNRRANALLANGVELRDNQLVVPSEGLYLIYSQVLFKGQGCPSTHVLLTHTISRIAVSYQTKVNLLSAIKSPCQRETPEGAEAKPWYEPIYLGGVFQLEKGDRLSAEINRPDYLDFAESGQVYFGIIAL

Q: For `C=CCc1ccc(OC)c(OC)c1`, which outcome is on record?
A: The outcome was “inactive”.

Q: Which outcome does the source give for `C=C(C)C1CC=C(C)C(O)C1` (stereo unspecified) here?
A: The outcome was “inactive”.

Q: For `CC1=C2[C@H](/C=C(\C)C(=O)O)CC[C@@H](C)[C@H]2CC1`, which outcome is on record?
A: The outcome was “inactive”.

Q: Which outcome does the source give for `CCCCCCCCCCCC(=O)O` here?
A: The outcome was “inactive”.

system: not listed separately; assay: qHTS assay for environmental chemicals that activate the Aryl hydrocarbon Receptor (AhR) signaling pathway (AID 651777); settings: 1A2-DRE human hepatoma cells, luciferase, 24 h; activation: hits give high values; also: nearly all actives have a fitted effect of over 15% in size
Procedure, shortened: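 Luminescence read-out: One-Glo added for 30 min at RT after 24 hr compound treatment (37 C, 5% CO2) of human hepatoma cells expressing a DRE/CYP1A2 promoter–luciferase reporter; increased signal indicates AhR activation.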

Q: For `C=CCc1ccc(OC)c(OC)c1`, which activation is on record?
A: Its activation is 0.456% and 0.0921%.

Q: With `C=C(C)C1CC=C(C)C(O)C1` (stereo unspecified) as the compound, how does the activation read?
A: The activation was -0.5%.

Q: For `CC1=C2[C@H](/C=C(\C)C(=O)O)CC[C@@H](C)[C@H]2CC1`, which activation is on record?
A: Its activation is 0.0877%.

Q: With `CCCCCCCCCCCC(=O)O` as the compound, how does the activation read?
A: The activation was 0.903% and 1.44%.

target: Peroxisome proliferator-activated receptor alpha (Homo sapiens) (UniProt Q07869); assay: qHTS assay for small molecule agonists of the peroxisome proliferator-activated receptor alpha (PPARalpha) signaling pathway (AID 651778); settings: PathHunter PPARalpha complementation, chemiluminescence, 6 h; max response: hits give high values
Procedure, shortened: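 Cells plated at 2,000/well and held overnight at 37 C, 5% CO2, then compound added by pin tool for 6 hr; after PathHunter detection reagent and 60 min at room temperature, chemiluminescence from enzyme complementation was read.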

Peroxisome proliferator-activated receptor alpha (Homo sapiens), sequence (Q07869 whole entry, looked up): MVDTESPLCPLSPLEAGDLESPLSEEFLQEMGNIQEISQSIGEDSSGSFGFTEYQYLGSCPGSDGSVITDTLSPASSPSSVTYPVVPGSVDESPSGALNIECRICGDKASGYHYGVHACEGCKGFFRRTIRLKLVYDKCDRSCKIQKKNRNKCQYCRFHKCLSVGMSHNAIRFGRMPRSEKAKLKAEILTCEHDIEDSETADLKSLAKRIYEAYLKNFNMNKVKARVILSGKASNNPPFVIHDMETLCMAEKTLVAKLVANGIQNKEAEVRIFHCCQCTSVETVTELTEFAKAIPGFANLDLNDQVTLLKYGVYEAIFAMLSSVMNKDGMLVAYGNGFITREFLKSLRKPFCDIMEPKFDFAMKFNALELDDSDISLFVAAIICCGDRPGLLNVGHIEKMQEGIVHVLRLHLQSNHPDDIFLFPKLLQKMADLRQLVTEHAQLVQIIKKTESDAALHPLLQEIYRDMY

Q: With `C=CCc1ccc(OC)c(OC)c1` as the compound, how does the max response read?
A: The max response was 8.14% and -0.977%.

Q: For `C=C(C)C1CC=C(C)C(O)C1` (stereo unspecified), which max response is on record?
A: Its max response is -4.25%.

Q: With `CC1=C2[C@H](/C=C(\C)C(=O)O)CC[C@@H](C)[C@H]2CC1` as the compound, how does the max response read?
A: The max response was 14.9%.

Q: With `CCCCCCCCCCCC(=O)O` as the compound, how does the max response read?
A: The max response was 9.6% and 16.5%.

target: Nuclear receptor ROR-gamma (Homo sapiens) (UniProt P51449); assay: qHTS assay for small molecule antagonists of the retinoid-related orphan receptor gamma (ROR-gamma) signaling pathway (AID 651802); settings: ROR-gamma antagonist cell reporter assay; series mostly up to 92.2 µM; also: nearly all actives have a fitted effect of over 60% in size
Procedure, shortened: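 CHO cells carrying TET-inducible ROR-gamma and an ROR response element–luciferase reporter were exposed to compound, then induced with doxycycline. After 16hr at 37C, luminescence was read; lower signal indicates antagonism.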

Nuclear receptor ROR-gamma (Homo sapiens), sequence (P51449 whole entry, looked up): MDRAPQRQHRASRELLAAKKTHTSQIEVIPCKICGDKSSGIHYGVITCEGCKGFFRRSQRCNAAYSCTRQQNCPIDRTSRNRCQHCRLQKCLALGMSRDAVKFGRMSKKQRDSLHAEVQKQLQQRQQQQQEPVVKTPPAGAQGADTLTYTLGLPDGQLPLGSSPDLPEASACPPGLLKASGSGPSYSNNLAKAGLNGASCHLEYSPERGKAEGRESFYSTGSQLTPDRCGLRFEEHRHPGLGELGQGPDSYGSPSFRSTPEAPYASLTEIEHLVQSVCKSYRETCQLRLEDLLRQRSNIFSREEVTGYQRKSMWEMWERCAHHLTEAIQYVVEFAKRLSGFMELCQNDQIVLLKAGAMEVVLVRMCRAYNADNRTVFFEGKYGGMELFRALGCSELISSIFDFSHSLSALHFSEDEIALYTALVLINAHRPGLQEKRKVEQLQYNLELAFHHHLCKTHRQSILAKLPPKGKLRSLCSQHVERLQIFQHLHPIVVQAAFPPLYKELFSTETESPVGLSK

Q: Which Potency does the source give for `C=CCc1ccc(OC)c(OC)c1` here?
A: The Potency was “inactive”.

Q: For `C=C(C)C1CC=C(C)C(O)C1` (stereo unspecified), which Potency is on record?
A: The Potency was “inactive”.

Q: For `CCCCCCCCCCCC(=O)O`, which Potency is on record?
A: The Potency was “inactive”.
